Assay results taken from PubChem BioAssay (NCI).
Compounds without any hit were thinned out: in the full panel of roughly 83,000, 20% have a hit.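 The test compound was applied at a single concentration to cells in 96-well plates for 48 hours, and percent growth was recorded.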 A number with no mark means an inactive call. The source made the active and inactive calls. Rule for the calls: active = growth percent below 10; inactive = the rest.

Key:
Experiment in all cases: NCI-60 one-dose screen, 48 h (100 = growth as untreated, 0 = no growth, -100 = all killed)
Conditions in all cases: 10 µM unless noted
NCI-H23 lung = test system: NCI-H23 lung
NCI-H226 lung = test system: NCI-H226 lung
NCI-H322M lung = test system: NCI-H322M lung
HOP-62 NSCLC = test system: HOP-62 NSCLC
NCI-H460 lung = test system: NCI-H460 lung
HOP-92 NSCLC = test system: HOP-92 NSCLC
NCI-H522 lung = test system: NCI-H522 lung
A549/ATCC NSCLC = test system: A549/ATCC NSCLC
786-0 renal = test system: 786-0 renal
COLO 205 colon = test system: COLO 205 colon
DU-145 prostate = test system: DU-145 prostate
K-562 leukemia = test system: K-562 leukemia
MALME-3M melanoma = test system: MALME-3M melanoma
MDA-MB-231 breast = test system: MDA-MB-231 breast
RXF 393 renal = test system: RXF 393 renal
SF-268 CNS = test system: SF-268 CNS
SF-295 CNS = test system: SF-295 CNS
SF-539 CNS = test system: SF-539 CNS
UACC-257 melanoma = test system: UACC-257 melanoma
M14 melanoma = test system: M14 melanoma

Compound | growth (NCI-H23 lung) | growth (NCI-H226 lung) | growth (NCI-H322M lung) [%] | growth (HOP-62 NSCLC) | growth (NCI-H460 lung) | growth (HOP-92 NSCLC) | growth (NCI-H522 lung) | growth (A549/ATCC NSCLC) | growth (786-0 renal) | growth (COLO 205 colon) | growth (DU-145 prostate) | growth (K-562 leukemia) | growth (MALME-3M melanoma) | growth (MDA-MB-231 breast) | growth (RXF 393 renal) | growth (SF-268 CNS) | growth (SF-295 CNS) | growth (SF-539 CNS) | growth (UACC-257 melanoma) | growth (M14 melanoma)
Cc1cnc(SCc2ccc(Cl)cc2)[nH]c1=S | 94.8% | 111% | 89.5 | 94.2% | 113% | 105% | 78.7% | 94.4% | 92.8% | 121% | 100% | 92.9% | 95.8% | 101% | 132% | 95.3% | 95.5% | 101% | 102% | 102%
COc1cc(-c2cn(-c3ccc(Cl)c(Cl)c3)c(=O)[nH]2)cc(OC)c1OC | 92.4% | 93.1% | 69.7 | -1.73% (active) | 96.7% | 82% | 74.5% | 89.7% | 14.4% | 105% | 100% | 84.3% | 60.9% | 71.5% | 86.4% | 87.6% | 104% | 91.3% | 87.4% | 95.2%
FC(F)(F)c1ccc2c(Nc3cccc(C4CC(c5ccccc5)=NN4c4ccc(Cl)cc4)c3)ccnc2c1 (stereo not given) | 61% | 68.1% | 68.7 | 60.2% | 59.1% | 47.5% | 50.2% | 72.4% | 77.1% | 58.1% | 47.7% | 6.6% (active) | 83% | 68% | 74.2% | 50.8% | 57.8% | 86.9% | 73.8% | 41.2%
c1ccc(-c2n(Cc3ccc4ccccc4n3)cc[n+]2Cc2ccc3ccccc3n2)cc1 | 22.9% | 36.2% | 85.9 | 74.3% | 41.6% | -6.03% (active) | 16.2% | 73.3% | 77.7% | -49.3% (active) | 65.8% | 16.9% | 19.8% | 30.5% | 52.2% | 41.8% | 67.8% | 37.2% | -14.6% (active) | 34.6%
C#C[C@@]1(O)[C@@H](CO)O[C@@H](n2cc(-c3ccco3)c3c(N)ncnc32)[C@@H]1O | 78.6% | 70.7% | 69.5 | 67.7% | 52.1% | 30% | 61.7% | 68.5% | 85.6% | 46.4% | 67.9% | 86.1% | 59.4% | 102% | 80.9% | 83% | 76.9% | 46% | 89.3% | 69.9%
CN1CCN(C(=O)[C@@]2(C)CC[C@]3(C)CC[C@]4(C)C(=CC[C@@H]5[C@@]6(C)CC[C@H](OC(=O)c7cccnc7)C(C)(C)[C@@H]6CC[C@]54C)[C@@H]3C2)CC1 | 75.3% | 95.2% | 94.9 | 83.7% | 11.7% | 79.2% | 98.6% | 69.8% | 13% | 68.3% | 78.7% | -24.1% (active) | 60.2% | 48.4% | 60.3% | 85.4% | 67.8% | 59.8% | 58.6% | 80.7%
CCCCn1c(=O)c(/C=C/C(=O)/C=C/c2cc3ccccc3n(CCCC)c2=O)cc2ccccc21 | -7.39% (active) | -22.8% (active) | 49.6 | 49% | 5.91% (active) | 64.4% | 5.74% (active) | -0.936% (active) | -63% (active) | -22% (active) | -7.95% (active) | 3.37% (active) | 8.02% (active) | -18.8% (active) | -89.9% (active) | 7.91% (active) | 3.65% (active) | -7.12% (active) | -24% (active) | -29.9% (active)
O=C(Nc1ccccc1)NS(=O)(=O)c1c[nH]c(=S)[nH]c1=O | 92.3% | 105% | 104 | 72.4% | 106% | 115% | 60.7% | 80.7% | 95.7% | 96.5% | 105% | 103% | 100% | 105% | 127% | 97.1% | 97.8% | 99.8% | 92.5% | 104%
